This is a sample that favours compounds with a hit; in the whole collection about 4% have one here.
TWEAK-Fn14 inh – inhibitors of TWEAK-Fn14 interaction signaling | TWEAK-stimulated Fn14 reporter cells, luciferase luminescence, 8 h | inhibition, % at 10 µM | actives 2% (n = 360,000); in the data active = inhibition above about 50%
EBV LMP1 NFkB – Epstein-Barr LMP1 NF-kappaB reporter inhibition. actives 0.69% (n = 350,000). inhibition, % at 12.5 µM. LMP1-induced NF-kappaB luciferase reporter cells, luminescence; in the data active = inhibition above about 41%;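 also: 0% = neutral control wells and 100% = reference inhibitor control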
HIF-2a block – blocks HIF-2a reporter activity; 786-0 RCC cells HIF-2a reporter, luciferase luminescence, overnight; inhibition, % at 18.8 µM; actives 0.72% (n = 360,000); AID 624352;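 active = inhibition of the luminescence signal of 40% or more relative to plate controls, in a single-dose primary screen at 18.75 µM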
MITF TRPM1 inh – inhibitors of MITF-driven TRPM1 promoter in melanoma cells; actives 0.83% (n = 330,000); inhibition, % at 12.5 µM; SK-MEL-5 TRPM1 promoter luciferase, 24 h; AID 488899;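 active = mean inhibition across replicates of 60% or more, whatever share of single replicates reaches that level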
Peg3 prom inh – inhibitors of Peg3 promoter; inhibition, % at 20 µM; actives 1.7% (n = 360,000); HeLa PEG-Prom luciferase reporter, luminescence, overnight;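 active = inhibition of at least 50% at 20 µM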
TROY NFkB inh – TROY signaling inhibition. Q293 LMP1-TROYcd NF-kB luciferase reporter, 4 h. inhibition, % at 10 µM. AID 1347056. actives 0.98% (n = 360,000);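 active = compounds whose plate-normalised and pattern-corrected inhibition of the luciferase reporter signal at the single screening dose is 50% or more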
Starred values were filed as active, the others as inactive; / = not tested or not shown.

SMILES	TWEAK-Fn14 inh	EBV LMP1 NFkB	HIF-2a block	MITF TRPM1 inh	Peg3 prom inh	TROY NFkB inh
CCCN1C(=O)c2ccccc2NC1c1cc(OC)c(OC)c(OC)c1 (stereo not given)	-4	4	4	0	5	4
COC(=O)c1ccc(-n2c(C)cc(C(=O)CCl)c2C)cc1	15	7	33	87*	82*	10
CCCS(=O)(=O)N1CCN(C(=O)c2ccco2)CC1	77*	1	4	2	10	13
O=C(Nc1ccc2c(c1)OCO2)c1cc(C2CCCCN2C(=O)CCc2ccccc2)on1 (stereo not given)	9	/	-5	/	-1	-13
O=C(Nc1ccc(Br)cc1)NC1CCCCCCC1	-21	-81	-270	-84	-284	-6
Cc1ccccc1N1CCN(CCC(=O)Nc2ccc(F)cc2)CC1	5	2	14	6	38	18
Cc1ccc(N/C=C/C(=O)c2cccs2)cc1	81*	16	-35	31	15	55*
Nc1cc2c(cc1Cl)-c1ccccc1C2	-66	-11	-206	-67	-281	-50
CCOc1cc2[nH]c(=O)n(Cc3ccc(C(=O)NCCCN4CCC(C)CC4)cc3)c(=O)c2cc1OCC	-31	4	17	-11	82*	15
COc1cc(-c2nc(-c3cccnc3)no2)cc(OC)c1OC	-8	8	-10	-17	0	-10
O=C1[C@H]2[C@@H](c3ccc(C(F)(F)F)cc3)N[C@]3(CCCN(Cc4ccc(F)cc4)C3=O)[C@H]2C(=O)N1Cc1ccccc1	95*	-13	-78	/	33	-3
Cc1ccc(S(=O)(=O)N2[C@@H](c3ccc(Br)cc3)C(C(=O)O)=C[C@H]2C(C)(C)C)cc1	26	4	12	-3	-2	10
Cc1ccc(S(=O)(=O)NCC(c2ccc3c(c2)OCO3)N2CCN(c3ccccc3)CC2)cc1 (stereo not given)	2	11	25	0	2	5
CCc1noc(C)c1C(=O)NC1CCCc2c1cnn2-c1cc(C)cc(C)c1 (stereo not given)	-23	4	-57	-11	-31	-23
C=CCSc1nccc(-c2cc(Cl)sc2Cl)n1	-15	84*	-23	-7	-35	-25
O=C(NCCc1ccc(Cl)cc1)c1ccc2ccccc2n1	18	-12	-136	-9	-162	-9
COC(=O)N1C(=O)[C@@](c2ccc(OC)cc2)(C(C)C)N1C(=O)OC	57*	0	27	-7	46	16
O=[N+]([O-])c1ccc(N2N=C(c3ccccc3)CC2c2ccccc2O)cc1 (stereo not given)	81*	6	0	3	53*	60*
O=[N+]([O-])c1ccc(/C=[N+](\[O-])[C@@H]2CCCC[C@@H]2/[N+]([O-])=C/c2ccc([N+](=O)[O-])o2)o1	-3	-25	-3	84*	50	-10
COCCN1C(=O)COc2ccccc2C1C(=O)Nc1ccc2c(c1)OCCO2 (stereo not given)	-7	/	3	/	/	-18
O=C(Nc1ccccc1)c1ccc(S(=O)(=O)NCC2CCCO2)cc1 (stereo not given)	12	5	-57	6	-19	-13
COC(=O)c1cc(=O)n(Cc2ccc3c(c2)OCO3)c(=Nc2ccccc2)s1	30	-3	16	/	17	-7
O=P(CCCCCCCCCP(=O)(c1ccccc1)c1ccccc1)(c1ccccc1)c1ccccc1	48	-3	14	41	67*	55*
O=C(O)c1ccccc1-c1ccc(C=c2sc3nc4cc(Br)cnc4n3c2=O)o1	54*	/	0	/	-2	14
N=c1c2c(n(Cc3ccccc3)c3c1CCC3)CCC2	36	14	12	50	16	2
SMILES	TWEAK-Fn14 inh	EBV LMP1 NFkB	HIF-2a block	MITF TRPM1 inh	Peg3 prom inh	TROY NFkB inh
CC(C)c1ccc(NC(=O)COC(=O)[C@@H]2CCCN2C(=O)c2cccs2)cc1	-4	-1	-25	-1	-13	-22
COC(=O)c1ccccc1NC(=O)c1ccc(-c2ccc(Br)cc2)o1	77*	-28	-169	-9	-168	81*
CN1C=Nc2c(ncn2C2CCC(CO)O2)C1O (stereo not given)	-4	/	4	/	/	0
COc1ccc(C(=O)CC(Sc2ccccc2N)c2ccc(OC)cc2)cc1 (stereo not given)	80*	-73	-133	/	-186	13
Cc1nc(NCCc2ccc(F)cc2)c(C#N)c(C)c1[N+](=O)[O-]	4	-4	-7	17	51*	10
CCOc1ccc(-c2csc(/C(C#N)=C\c3ccc(O)c([N+](=O)[O-])c3)n2)cc1	104*	-11	-124	10	12	71*

Screening results deposited in PubChem by several laboratories.
